Experimental data reported in PubChem BioAssay (Tox21).
Records with an inconclusive call do not appear. Active and inactive are the calls of the source. Calls follow the shape of the dose curve; as a rule, active = well fitted curve in the direction sought with a large enough effect in the repeat runs; inconclusive = weak or mixed curves; inactive = no such curve, though single readings can be large; an effect the other way counts as inactive or inconclusive.

Key:
[1] = A CellTox Green Cytotoxicity Assay to monitor cytotoxicity in HEK293 cells - 40 hour (AID 1224871); also: nearly all actives have a fitted effect of over 45% in size; also: potency is read from the fitted curve at half-maximal effect
How it was run: (§1)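 HEK293 cells premixed with CellTox Green dye were seeded at 600 cells/well and left 5 h at 37 C/5% CO2 before pin transfer of 23 nL compound in DMSO. Fluorescence from dye bound to dead-cell DNA was read during 40 h treatment.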

[2] = qHTS RealTime-Glo MT Cell Viability Assay in HEK293 cells - 16 hour (AID 1224872); also: top concentration of the series differs between compounds; nearly all actives have a fitted effect of over 50% in size
How it was run: (§2)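 Tox21 10K qHTS, HEK293, 600 cells/well, RealTime-Glo reagent co-dispensed with cells; 5 h preincubation, compound by pintool, 37 C, luminescence at 0–40 h.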

[3] = qHTS RealTime-Glo MT Cell Viability Assay in HepG2 cells - 8 hour (AID 1224873); also: nearly all actives have a fitted effect of over 55% in size
How it was run: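 HepG2 cells mixed with RealTime-Glo MT reagents (NanoLuc plus cell-permeant prosubstrate) were seeded at 600 cells/well, incubated 5 h at 37 C/5% CO2, then pinned with compounds in DMSO; nonlytic luminescence tracked viability during 40 h treatment.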

[4] = qHTS RealTime-Glo MT Cell Viability Assay in HEK293 cells - 40 hour (AID 1224874); conditions: RealTime-Glo luminescence; max response: stronger effect = lower value; also: nearly all actives have a fitted effect of over 50% in size
How it was run: (§3)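 HEK293 cells mixed with RealTime-Glo reagents (NanoLuc plus cell-permeant prosubstrate) at 600 cells/well, preincubated 5 h at 37 C/5% CO2, then given 23 nL compound in DMSO. Nonlytic luminescence from viable cells was read at 0, 8, 16, 24, 32 and 40 h.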

[5] = A CellTox Green Cytotoxicity Assay to monitor cytotoxicity in HEK293 cells - 24 hour (AID 1224875); also: nearly all actives have a fitted effect of over 45% in size; also: potency is read from the fitted curve at half-maximal effect
How it was run: as §1

[6] = A CellTox Green Cytotoxicity Assay to monitor cytotoxicity in HepG2 cells - 16 hour (AID 1224876); also: nearly all actives have a fitted effect of over 45% in size; also: potency is read from the fitted curve at half-maximal effect
How it was run: (§4)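 HepG2 cells were seeded together with the CellTox Green dye at 600 cells/well, left 5 h at 37 C/5% CO2, then given compounds in DMSO. Fluorescence from dye bound to dead-cell DNA was read repeatedly over 40 h of treatment at 37 C.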

[7] = qHTS RealTime-Glo MT Cell Viability Assay in HepG2 cells - 32 hour (AID 1224877); also: nearly all actives have a fitted effect of over 55% in size
How it was run: (§5)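 Cells + NanoLuc/prosubstrate dispensed (600 cells/well) → 5 h at 37 C/5% CO2 → compounds in DMSO transferred → 40 h incubation at 37 C, luminescence read at 0, 8, 16, 24, 32, 40 h.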

[8] = A CellTox Green Cytotoxicity Assay to monitor cytotoxicity in HepG2 cells - 24 hour (AID 1224878); also: nearly all actives have a fitted effect of over 45% in size; also: potency is read from the fitted curve at half-maximal effect
How it was run: as §4

[9] = A CellTox Green Cytotoxicity Assay to monitor cytotoxicity in HepG2 cells - 40 hour (AID 1224879); also: nearly all actives have a fitted effect of over 40% in size; also: potency is read from the fitted curve at half-maximal effect
How it was run: as §4

[10] = qHTS RealTime-Glo MT Cell Viability Assay in HEK293 cells - 0 hour (AID 1224880); also: nearly all actives have a fitted effect of over 45% in size; also: potency is read from the fitted curve at half-maximal effect
How it was run: as §3

[11] = A CellTox Green Cytotoxicity Assay to monitor cytotoxicity in HEK293 cells - 32 hour (AID 1224881); also: nearly all actives have a fitted effect of over 40% in size; also: potency is read from the fitted curve at half-maximal effect
How it was run: as §1

[12] = A CellTox Green Cytotoxicity Assay to monitor cytotoxicity in HepG2 cells - 0 hour (AID 1224882); also: nearly all actives have a fitted effect of over 35% in size; also: potency is read from the fitted curve at half-maximal effect
How it was run: as §4

[13] = A CellTox Green Cytotoxicity Assay to monitor cytotoxicity in HepG2 cells - 32 hour (AID 1224883); also: nearly all actives have a fitted effect of over 50% in size; also: potency is read from the fitted curve at half-maximal effect
How it was run: as §4

[14] = A CellTox Green Cytotoxicity Assay to monitor cytotoxicity in HEK293 cells - 8 hour (AID 1224884); also: nearly all actives have a fitted effect of over 35% in size; also: potency is read from the fitted curve at half-maximal effect
How it was run: as §1

[15] = qHTS RealTime-Glo MT Cell Viability Assay in HepG2 cells - 16 hour (AID 1224885); also: nearly all actives have a fitted effect of over 50% in size
How it was run: as §5

[16] = qHTS RealTime-Glo MT Cell Viability Assay in HEK293 cells - 24 hour (AID 1224886)
How it was run: as §2

[17] = qHTS RealTime-Glo MT Cell Viability Assay in HEK293 cells - 8 hour (AID 1224887)
How it was run: as §3

[18] = A CellTox Green Cytotoxicity Assay to monitor cytotoxicity in HEK293 cells - 16 hour (AID 1224888); also: nearly all actives have a fitted effect of over 35% in size; also: potency is read from the fitted curve at half-maximal effect
How it was run: as §1

[19] = qHTS RealTime-Glo MT Cell Viability Assay in HepG2 cells - 0 hour (AID 1224889); also: nearly all actives have a fitted effect of over 50% in size; also: potency is read from the fitted curve at half-maximal effect
How it was run: as §5

[20] = A CellTox Green Cytotoxicity Assay to monitor cytotoxicity in HepG2 cells - 8 hour (AID 1224890); also: nearly all actives have a fitted effect of over 45% in size; also: potency is read from the fitted curve at half-maximal effect
How it was run: as §4
% is scaled to controls: 0 for no effect and ±100 for the full control effect.

CCCCCCCCCCCC
inactive: Potency [1] | Potency [2] | Potency [3] | max response [4] 0.33% | Potency [5] | Potency [6] | Potency [7] | Potency [8] | Potency [9] | Potency [10] | Potency [11] | Potency [12] | Potency [13] | Potency [14] | Potency [15] | Potency [16] | Potency [17] | Potency [18] | Potency [19] | Potency [20]

c1cnc(N2CCN(Cc3ccc4c(c3)OCO4)CC2)nc1
inactive: Potency [1] | Potency [2] | Potency [3] | max response [4] -13% | Potency [5] | Potency [6] | Potency [7] | Potency [8] | Potency [9] | Potency [10] | Potency [11] | Potency [12] | Potency [13] | Potency [14] | Potency [15] | Potency [16] | Potency [17] | Potency [18] | Potency [19] | Potency [20]

CCC(C)C1CCCCC1=O (stereo not given)
inactive: Potency [1] | Potency [2] | Potency [3] | max response [4] 7.3% | Potency [5] | Potency [6] | Potency [7] | Potency [8] | Potency [9] | Potency [10] | Potency [11] | Potency [12] | Potency [13] | Potency [14] | Potency [15] | Potency [16] | Potency [17] | Potency [18] | Potency [19] | Potency [20]

O=C(O)COc1nn(Cc2ccccc2)c2ccccc12
inactive: Potency [1] | Potency [2] | Potency [3] | max response [4] 3.59% | Potency [5] | Potency [6] | Potency [7] | Potency [8] | Potency [9] | Potency [10] | Potency [11] | Potency [12] | Potency [13] | Potency [14] | Potency [15] | Potency [16] | Potency [17] | Potency [18] | Potency [19] | Potency [20]

CC(=O)OCC(=O)[C@@]1(O)CCC2C3CCC4=CC(=O)CC[C@]4(C)C3[C@@H](O)C[C@@]21C (stereo not given in full)
active: Potency [10] 8.49 µM | Potency [19] 2.39 µM
inactive: Potency [1] | Potency [2] | Potency [3] | max response [4] -13.4% | Potency [5] | Potency [6] | Potency [7] | Potency [8] | Potency [9] | Potency [11] | Potency [12] | Potency [13] | Potency [14] | Potency [15] | Potency [16] | Potency [17] | Potency [18] | Potency [20]

CC(C)(C)NCCNC(C)(C)C
inactive: Potency [1] | Potency [2] | Potency [3] | max response [4] -0.754% | Potency [5] | Potency [6] | Potency [7] | Potency [8] | Potency [9] | Potency [10] | Potency [11] | Potency [12] | Potency [13] | Potency [14] | Potency [15] | Potency [16] | Potency [17] | Potency [18] | Potency [19] | Potency [20]

Nc1cc(=O)[nH]c(N)n1
inactive: Potency [1] | Potency [2] | Potency [3] | max response [4] 0.787% | Potency [5] | Potency [6] | Potency [7] | Potency [8] | Potency [9] | Potency [10] | Potency [11] | Potency [12] | Potency [13] | Potency [14] | Potency [16] | Potency [17] | Potency [18] | Potency [19]

C=C(C)C(=O)OCCCCCCCC(C)C
inactive: Potency [1] | Potency [2] | Potency [3] | max response [4] -8.22% | Potency [5] | Potency [6] | Potency [7] | Potency [8] | Potency [9] | Potency [10] | Potency [11] | Potency [12] | Potency [13] | Potency [14] | Potency [15] | Potency [16] | Potency [17] | Potency [18] | Potency [19] | Potency [20]

CCO/C([O-])=N/c1c[n+](N2CCOCC2)no1
inactive: Potency [1] | Potency [2] | Potency [3] | max response [4] 5.08% | Potency [5] | Potency [6] | Potency [7] | Potency [8] | Potency [9] | Potency [10] | Potency [11] | Potency [12] | Potency [13] | Potency [14] | Potency [15] | Potency [16] | Potency [17] | Potency [18] | Potency [19] | Potency [20]

Cc1cccc(C)c1NC(=O)C(C)N (stereo not given)
active: Potency [1] 19 µM | Potency [5] 21.3 µM | Potency [6] 21.3 µM | Potency [8] 21.3 µM | Potency [9] 23.9 µM | Potency [11] 19 µM | Potency [12] 21.3 µM | Potency [13] 21.3 µM | Potency [14] 19 µM | Potency [18] 19 µM | Potency [20] 21.3 µM
inactive: Potency [2] | Potency [3] | max response [4] 4.07% | Potency [7] | Potency [10] | Potency [16] | Potency [17] | Potency [19]

CCCCCCCCCCCCCCCCC
inactive: Potency [1] | Potency [2] | Potency [3] | max response [4] 5.06% | Potency [5] | Potency [6] | Potency [7] | Potency [8] | Potency [9] | Potency [10] | Potency [11] | Potency [12] | Potency [13] | Potency [14] | Potency [16] | Potency [17] | Potency [18] | Potency [19] | Potency [20]

N=C(N)c1ccc2cc(OC(=O)c3ccc(N=C(N)N)cc3)ccc2c1
inactive: Potency [1] | Potency [2] | Potency [3] | max response [4] 1.38% | Potency [5] | Potency [6] | Potency [7] | Potency [8] | Potency [9] | Potency [10] | Potency [11] | Potency [12] | Potency [13] | Potency [14] | Potency [16] | Potency [17] | Potency [18] | Potency [19] | Potency [20]

O=C(O)c1ccccc1OP(=O)(O)O
inactive: Potency [1] | Potency [2] | Potency [3] | max response [4] -0.358% | Potency [5] | Potency [6] | Potency [7] | Potency [8] | Potency [9] | Potency [10] | Potency [11] | Potency [12] | Potency [13] | Potency [14] | Potency [15] | Potency [16] | Potency [17] | Potency [18] | Potency [19] | Potency [20]
